KinaseGlo FLuc = counter-screen: inhibitors of Kinase-Glo firefly luciferase | Q27757 | Kinase-Glo luciferase, ATP luminescence, 8 min | Potency, µM (doses to about 38.3 µM), without a hit: top-dose activity change, negative = inhibition, actives largely listed as inhibitors | 200,000 tested, 0.28% active | AID 1379; also: % is scaled to controls: 0 for no effect and ±100 for the full control effect; nearly all actives have a fitted effect of over 60% in size
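Luminescence was the read-out, taken after 8-minute incubation at ambient temperature. Luciferase turned over luciferin with 10 uM ATP in imidazole pH 7.2 buffer containing KCl, MgCl2, Tween 20 and BSA.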
SMN2 splice up = increases expression of the SMN2 splice variant; AID 1458; Potency, µM (top dose mostly 46.1 µM), for inactives: at the highest dose activity change, positive = activation, actives largely listed as activators; HEK293 SMN2-luciferase splicing reporter, luminescence, 30-36 h; 210,000 tested, 2.8% active; also: % of control where 0% means no effect; nearly all actives have a fitted effect of over 55% in size
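HEK293 cells carry an SMN2 minigene-luciferase reporter in which exon 7 inclusion puts luciferase in frame. Cells were seeded at 2000 cells/well, attached for 10-12 hours, then exposed to compounds for 30-36 hours at 37C before ONE-Glo luminescence.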
NPC1 promoter act = activates the NPC1 promoter. Potency, µM (doses to about 9.22 µM), for inactives: top-dose activation, most hits filed as activators. Huh7 NPC1 promoter luciferase reporter, 24 h. AID 485313. 320,000 tested, 2.4% active; also: % of control where 0% means no effect; nearly all actives have a fitted effect of over 60% in size
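Luminescence read-out of NPC1 promoter-driven luciferase in stably transfected Huh7 cells; compounds delivered in DMSO and left 24 h at 37C, 5% CO2, qHTS titration format.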
Rab9 prom act = activators of Rab9 promoter | Huh7 Rab9 promoter-luciferase reporter, luminescence, 24 h | Potency, µM (doses to about 9.22 µM), for the others: at the top dose activation, negative = inhibition, hits mostly activators | 320,000 tested, 2.8% active | AID 485297; also: % of control where 0% means no effect; nearly all actives have a fitted effect of over 60% in size
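Huh7 cells stably carrying Rab9 promoter–luciferase reporter, plated 1500 cells/well, compound added after 2 h and incubated 24 h at 37 °C; luciferase luminescence then read after 10 min with detection reagent.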
ELG1 genotoxic = genotoxicity induction in ELG1-luciferase HEK293T cells. HEK293T ELG1-luciferase reporter, luminescence, 16 h. Potency, µM (titrated, usually from 46 µM), for the others: at the top dose activity change, positive = activation, usual class: activators. 330,000 tested, 1.3% active; also: % of control where 0% means no effect; nearly all actives have a fitted effect of over 60% in size
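Screening used a luciferase reporter fused to human ELG1 in HEK293T cells. Luminescence was read on a CCD plate imager after 16 hr exposure and 30 min ONE-Glo incubation.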
FLuc counter = firefly luciferase modulation, counter-screen for miR-21 project | P08659 | purified FLuc, Km substrates, luminescence inhibition | Potency, µM (series often up to 57.5 µM), for the others: top-dose activity change, negative = inhibition, usual class: inhibitors | 360,000 tested, 6.9% active;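 also: plate controls were vehicle for no effect and reference inhibitor for full effect; nearly all actives have a fitted effect of over 55% in size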
Target sequence (P08659 whole entry, looked up): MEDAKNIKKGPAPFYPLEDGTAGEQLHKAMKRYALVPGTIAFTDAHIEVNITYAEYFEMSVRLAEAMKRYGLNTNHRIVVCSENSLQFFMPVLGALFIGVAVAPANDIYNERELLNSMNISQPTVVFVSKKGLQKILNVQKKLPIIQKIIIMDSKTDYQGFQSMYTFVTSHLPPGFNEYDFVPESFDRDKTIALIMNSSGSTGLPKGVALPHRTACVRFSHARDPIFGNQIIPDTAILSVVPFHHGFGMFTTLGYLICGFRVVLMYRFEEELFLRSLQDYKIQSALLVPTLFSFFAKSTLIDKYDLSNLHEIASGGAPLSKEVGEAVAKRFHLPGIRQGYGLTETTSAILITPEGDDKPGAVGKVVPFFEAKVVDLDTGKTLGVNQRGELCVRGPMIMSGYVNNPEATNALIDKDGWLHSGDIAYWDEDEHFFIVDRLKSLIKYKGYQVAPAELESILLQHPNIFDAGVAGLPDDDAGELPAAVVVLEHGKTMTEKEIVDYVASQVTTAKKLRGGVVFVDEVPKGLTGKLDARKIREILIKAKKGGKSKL
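Biochemical qHTS of compounds, final roughly 60 µM downward over six points, against 10 nM purified firefly luciferase using Km concentrations of substrates (10 uM D-luciferin, 10 uM ATP) in Tris acetate pH 7.5 buffer; luminescence output.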
Active calls of the source: *; ? = inconclusive; · = no result shown; [ ] = another dose, or the depositor's remark. Rows were chosen to be rich in hits. Some 7.4% of all compounds tested hit in one or more screens of this group. Calls follow the shape of the dose curve; as a rule, active = well fitted curve in the direction sought with a large enough effect; inconclusive = small, poorly fitted or top-dose-only effect, or another doubt; inactive = no such curve, though single readings can be large; an effect the other way counts as inactive or inconclusive. Potency is read from the fitted curve at half-maximal effect.

SMILES | KinaseGlo FLuc | SMN2 splice up | NPC1 promoter act | Rab9 prom act | ELG1 genotoxic | FLuc counter
CC(C)Oc1ccc(C(=O)Nc2nc3ccccc3[nH]2)cc1 | · | · | ? | ? | ? | 0.12µM*
Cc1ccc(C)c(NC(=O)Cn2c(=O)n(CCCS(=O)(=O)C3CCCCC3)c(=O)c3ccccc32)c1 | · | -1.5% | · | · | · | -10.9%
CCN(C(=O)c1cc2cc3ccc(C)cc3nc2o1)c1ccc(OC)cc1 | 0.5% | -35.2% | 1.5% | -3.5% | 14.5% | ?
CCc1cc(-c2[nH]ncc2-c2ccc3c(c2)OCO3)c(O)cc1O | -2.3% | -52.5% | 7.9% | 0.0% | -22.5% | ?
O=C(c1ccc(F)cc1)c1cc2ccc(O)cc2oc1=O | · | · | 28.0% | 15.0% | ? | 15.1µM*
Cc1ccc(NC(=O)CN2C(=O)CCc3cc(S(=O)(=O)N4CCOCC4)ccc32)cc1N(C)C | · | · | · | · | · | -2.6%
CSc1ccccc1OCc1cc(C(=O)N2CCCC(C)C2)no1 (stereo not given) | · | · | 1.58µM* | 1.41µM* | 5.17µM* | 6.75µM*
Cc1ccc2[nH]c(O)c(N=NC(N)=S)c2c1 | · | · | -3.6% | 0.6% | 4.8% | 2.0%
CSC1=NC(=O)/C(=C/c2ccc(SC)cc2)S1 | -1.6% | -13.1% | -1.3% | 6.5% | 7.7% | 9.53µM*
CCOc1ccc(N(CC)C(=O)c2cc3c(s2)-c2ccc(Cl)cc2SC3)cc1 | · | ? | · | · | · | 4.5%
O=C(/C=C/Nc1ccccc1O)c1ccco1 | · | · | 0.7% | ? | 20.6µM* | 2.39µM*
CCOCCCNC(=O)C(c1ccc(C)cc1)N(Cc1ccc2c(c1)OCO2)C(=O)c1ccccc1O (stereo not given) | · | -3.2% | · | · | · | -14.1%
Fc1ccc(/C=N/NC2=Nc3cccc4cccc2c34)cc1 | -4.7% | 11.2µM* | 1.58µM* | 1.58µM* | 11.6µM* | 1.69µM*
COc1ccc2c(c1)c(=O)c(S(=O)(=O)c1ccc(C)c(C)c1)cn2CC(=O)Nc1ccccc1 | · | -1.6% | · | · | · | -0.5%
O=C(Nc1ccc2c(c1)OCO2)c1ccc[n+]([O-])c1 | -5.1% | -6.3% | -4.4% | 7.3% | 1.4% | 0.5%
CC(NC(=O)CCc1nnc(Cc2cccc(C(F)(F)F)c2)o1)C1CC1 (stereo not given) | -4.5% | · | 13.8% | ? | ? | 26.9µM*
O=C(NCC1COc2ccccc2O1)c1ccc(Cl)cc1 (stereo not given) | -1.2% | 14.1µM* | 3.55µM* | 2.51µM* | 11.6µM* | 7.57µM*
Cc1ccc2cccc(NC(=O)c3ccc(-c4ccc(Br)cc4)o3)c2n1 | · | -2.3% | · | · | · | -0.1%
O=C(O)[C@@H](O)c1ccc(F)cc1 | -5.6%[7.66 µM] | -9.3%[9.22 µM] | · | · | · | ·
C=C(C)CSc1nc2ccccc2[nH]1 | -13.9% | ? | -2.9% | 20.3% | 7.2% | ?
COc1ccc(C(=O)Nc2nnc(Cc3ccc(OC)c(OC)c3)s2)c(OC)c1 | · | · | 13.8% | 15.4% | 12.1% | 26.9µM*
CSc1ccc(CNc2ccccn2)cc1 | -1.5% | 12.1% | ? | ? | ? | 15.1µM*
Cc1cccc(NC(=O)Cn2nnc(C(=O)NCc3cccs3)c2N)c1 | · | 7.7% | · | · | · | -7.8%
CC(C)(C)c1ccc(C(=O)CSc2n[nH]c(=O)[nH]c2=O)cc1 | -4.7% | -26.2% | 4.5% | 6.6% | 8.0% | 12µM*
O=S(=O)(Nc1cccc(-c2ccc(N3CCOCC3)nn2)c1)c1ccccc1C(F)(F)F | · | · | · | · | · | 7.57µM*
CCOc1ccc(-c2cn(-c3ccc(OC)cc3)c(SC)n2)cc1 | -4.2% | 11.2µM* | ? | 3.98µM* | ? | 5.36µM*
Cc1ccc(Nc2nc(CSc3nnc(-c4ccccc4)n3C)cs2)cc1 | -0.5% | ? | ? | ? | ? | 1.2µM*
O=C(COc1ccc(Cl)cc1Cl)c1ccc[nH]1 | · | · | ? | ? | ? | 16.9µM*
COc1ccc(/C=C(/C(=O)Nc2ccccc2C(=O)N2CCCC2)c2ccccc2)cc1 | -0.2% | -15.4% | -0.8% | -3.0% | -10.5% | 0.4%
CN=C1S/C(=C\c2ccc(O)c(Br)c2)C(=O)N1C | · | · | -12.2% | -5.0%[1.84 µM] | 16.9% | 15.1µM*

Source: PubChem (National Center for Advancing Translational Sciences (NCATS))
